ASK1 inh – inhibitors of human ASK1 kinase; Q99683; AlphaScreen MKK6 phosphorylation by ASK1, luminescence; inhibition, % at 7.44 µM; hit rate 0.99% among 22,000; AID 1159602; in the data active means inhibition above about 35%
ULK1 primary – human ULK1 kinase inhibition, primary screen | O75385 | AlphaScreen Atg13 phosphorylation by ULK1, luminescence | inhibition, % at 5.96 µM | hit rate 1.9% among 30,000 | AID 1259251; in the data active means inhibition above about 43%
AlphaScreen intf – AlphaScreen optical interference dose response, ASK1 counter-screen | shares compounds with ASK1 inh | AlphaScreen TruHits beads, signal interference counterscreen | IC50, µM | hit rate 20% among 220 | AID 1159604;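 active means IC50 of 10 µM or lower in the counterscreen; inactive means IC50 above 10 µM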;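 further: loss of AlphaScreen light from TruHits beads alone with no ASK1 enzyme present; potency of signal reduction so a low IC50 flags an assay artifact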
A number is an active result; . = inactive; / = not tested or not shown; ! = a repeat was not active. An excerpt weighted towards active compounds, which were near 2.5% of everything screened.

SMILES	ASK1 inh	ULK1 primary	AlphaScreen intf
FC(F)(F)c1cccc(CNc2nc(-c3ccccc3)nc3c2ncn3-c2ccccc2)c1	.	.	/
CCCCc1ccc(S(=O)(=O)OCCS(=O)(=O)CC)cc1	/	.	/
Oc1ccc(CCNc2nc(NC3CCN(Cc4ccccc4)CC3)nc3c2ncn3Cc2ccc(C(F)(F)F)cc2)cc1	39	.	.
CCNc1nc(Nc2ccc(N3CCOCC3)cc2)c2ncn(C(C)C)c2n1	.	.	/
CN1CCN(C(=O)c2ccc(-c3nc(NCc4ccccc4)c4ncn(-c5ccccc5)c4n3)cc2)CC1	.	.	/
Cc1nc2ccc(-c3ccnc(Nc4cccc(C(=O)N5CCCC5)c4)n3)cc2c(=O)n1C	.	.	/
CCN(CC)C(=O)C1CCCN(c2nc(Nc3ccc(N4CCOCC4)cc3)c3ncn(Cc4ccc(C(F)(F)F)cc4)c3n2)C1 (stereo not given)	56	.	.
c1cc(-n2cnc3c(Nc4ccc(N5CCOCC5)cc4)nc(NCc4ccc5c(c4)OCO5)nc32)cs1	41	.	.
COc1ccc(CCNc2ncnc3c2nc(-c2cccs2)n3C(C)C)cc1	.	.	/
CC(=O)c1cccc(-c2nc(NCc3ccccc3)c3ncn(Cc4ccc(C(F)(F)F)cc4)c3n2)c1	46	.	.
Cc1nn(C)c(C)c1-c1ncc(C(=O)NCCc2ccc(O)cc2)s1	.	.	/
CC(C)n1cnc2c(Nc3ccc4c(c3)OCO4)nc(NC3CCN(Cc4ccccc4)CC3)nc21	.	.	/
O=C(Nc1ccccc1)c1ccc2nc(N3CCN(Cc4ccc5c(c4)OCO5)CC3)sc2c1	.	.	/
c1ccc(CNc2nc(NCc3cccnc3)nc3c2ncn3C2CCCCC2)cc1	.	.	/
CC(C)n1cnc2c(NCc3cccc(C(F)(F)F)c3)nc(N3CCN(Cc4ccc5c(c4)OCO5)CC3)nc21	37	.	.
COc1cc(NC(=O)c2cccc(-n3cc(NC(=O)Nc4ccc(-c5ccccc5)cc4)cn3)c2)cc(OC)c1OC	49.3	.	.
Cc1cc(Nc2ccc3c(c2)OCO3)nc(N2CCN(Cc3ccc4c(c3)OCO4)CC2)n1	36.5	.	.
COc1cc(Nc2cc(C(=O)NC3CCN(Cc4ccccc4)CC3)ccn2)cc(OC)c1OC	.	.	/
COc1cc(Nc2nc(Nc3ccc(N4CCOCC4)cc3)c3ncn(Cc4ccc(C(F)(F)F)cc4)c3n2)cc(OC)c1OC	37	.	.
FC(F)(F)c1cccc(CNc2ccnc(Nc3ccccc3)n2)c1	.	.	/
c1cc(Nc2ccc3c(c2)OCO3)nc(N2CCN(Cc3ccc4c(c3)OCO4)CC2)n1	37	.	.
CC(C)n1cnc2c(NCc3cccc(C(F)(F)F)c3)nc(Nc3ccc(N4CCOCC4)cc3)nc21	55!	.	6.4
FC(F)(F)c1ccc(Cn2cnc3c(NCc4cccc(C(F)(F)F)c4)nc(Nc4ccc5ncccc5c4)nc32)cc1	40	.	.
c1cc(-c2ccc3[nH]ncc3c2)nc(Nc2ccc(N3CCOCC3)cc2)n1	38	65	.
c1ccc(CN2CCC(Nc3ccnc(Nc4ccc(N5CCOCC5)cc4)n3)CC2)cc1	49.8	.	.
SMILES	ASK1 inh	ULK1 primary	AlphaScreen intf
COc1ccc(CCNc2nc(Nc3ccc(N4CCOCC4)cc3)nc3c2ncn3-c2ccccc2)cc1	37	.	.
Nc1nc(Nc2ccccc2)nc2nc[nH]c12	.	.	/
Cc1nc(C)n(-c2ccc(Nc3nccc(-c4cccc(-n5nccn5)c4)n3)cc2)n1	39	.	.
O=C(NC1CCN(Cc2ccccc2)CC1)c1csc(Oc2ccccc2)n1	.	.	/
CC(C)n1c(-c2ccccc2)nc2c(NCCCN3CCCC3=O)ncnc21	.	.	/
O=C(Cc1cn(-c2ccc(NCc3cccnc3)nn2)c2ccccc12)NCCc1ccc(O)cc1	.	.	/
Cc1cnc(-c2cccc(N)c2)nc1Nc1ccc(N2CCOCC2)cc1	51	.	.
c1ccc(OCCNc2nc(NCCN3CCOCC3)nc3c2ncn3C2CCCCC2)cc1	.	.	/
Cc1[nH]ncc1-c1ccc2nc(NC(=O)C3COc4ccc(F)cc4C3)sc2c1 (stereo not given)	39	.	.
COc1ccc(CCNc2nc(Nc3cccc(N(C)C)c3)nc3c2ncn3CCN2CCCC2=O)cc1	.	.	/
COc1ccc(CCNc2nc(-c3c(C)nn(C)c3C)nc3c2ncn3-c2ccccc2)cc1	.	.	/
COc1cc(N2CCOCC2)ccc1Nc1cc(Nc2cccnc2)c(C(F)(F)F)cn1	.	.	/
O=C(Nc1ccc2cn[nH]c2c1)C(O)c1ccc(Br)cc1 (stereo not given)	.	.	/
COc1ccc(-c2nc3ncnc(Nc4ccc(N5CCOCC5)cc4)c3[nH]2)cn1	.	.	/
COc1ccc(CCNc2nc(Nc3cccc(N(C)C)c3)nc3c2ncn3Cc2ccc(C(F)(F)F)cc2)cc1	.	.	/
O=C1CCCN1CCCNc1nc(Nc2ccncc2)nc2c1ncn2-c1ccsc1	.	.	/
c1ccc(Nc2cc(-c3ccnc(Nc4ccc(N5CCOCC5)cc4)c3)nn2-c2ccccc2)cc1	41	.	.
FC(F)(F)c1cccc(CNc2nc(Nc3ccc(N4CCOCC4)cc3)nc3nc[nH]c23)c1	45!	.	.
O=C(NCCN1CCOCC1)c1cccc(-n2ncc3cc(Nc4c(F)cccc4[N+](=O)[O-])ccc32)c1	44	.	.
c1ccc(CN2CCC(Nc3cc(Nc4ccc5ncccc5c4)ncn3)CC2)cc1	.	.	/
CCCNC(=O)c1ccc2nc(NCc3ccc4c(c3)OCO4)sc2c1	.	.	/
Fc1cc(-c2ccnc(Nc3ccc(N4CCOCC4)cc3)n2)cc(N2CCN(C3CC3)CC2)c1	40	56	.
COCCN(C1CCN(S(=O)(=O)c2ccccc2)CC1)S(=O)(=O)c1ccccc1	/	.	/
FC(F)(F)c1ccc(Cn2cnc3c(NCc4ccccc4)nc(-c4ccc(N5CCOCC5)nc4)nc32)cc1	45	.	.
CC(C)n1cnc2c(Nc3ccccc3)nc(N3CCN(c4ccccn4)CC3)nc21	.	.	/
SMILES	ASK1 inh	ULK1 primary	AlphaScreen intf
Nc1cccc(-c2nc(NCCOc3ccccc3)c3[nH]cnc3n2)c1	.	.	/
Cc1cncc2c(S(=O)(=O)N3CC[C@H](N)C3)cccc12	.	.	/
FC(F)(F)c1ccc(Nc2nc(NCc3cccc(C(F)(F)F)c3)c3ncn(-c4ccccc4)c3n2)cc1	.	.	/
COc1ccc(-c2nc3ncnc(Nc4ccc(NC(C)=O)cc4)c3[nH]2)cn1	.	.	/
c1ccc(OCCNc2nc(N3CCN(Cc4ccc5c(c4)OCO5)CC3)nc3c2ncn3C2CCCCC2)cc1	39	.	.
CC(C)n1cnc2c(NCCO)nc(Nc3cccc(N(C)C)c3)nc21	.	.	/
CC(C)NC(=O)c1cccc(NC(=O)Nc2ccc(-c3ncnc4nc[nH]c34)cc2)c1	.	.	/
O=C(NCCc1ccc(O)cc1)c1ccc2nc(NCc3ccc4c(c3)OCO4)sc2c1	.	.	/
O=C(NC1CC1)c1ccc2nc(Nc3ncccn3)sc2c1	.	.	/
COc1cc(-c2cn[nH]c2)cc2c(=O)[nH]c(C3COc4ccc(C)cc4C3)nc12 (stereo not given)	40	.	.
CC(=O)Nc1ccc(Nc2nc(Nc3ccc(N4CCOCC4)cc3)nc3c2ncn3C(C)C)cc1	.	.	/
COc1cccc(CNS(=O)(=O)c2ccc(-c3ccnc4[nH]ccc34)cc2)c1	.	.	/
CN(C)c1cccc(Nc2nccc(NCCc3ccc(O)cc3)n2)c1	.	.	/
CCOc1cc(/C=C(\C#N)C(=O)Nc2cccc(C)c2)ccc1O	/	.	/
c1cc(-n2cnc3c(NC4CC4)nc(Nc4ccc(N5CCOCC5)cc4)nc32)cs1	42.7	.	.
O=C(Cc1cn(-c2ccc(N3CCN(c4ccccn4)CC3)nn2)c2ccccc12)NCCc1ccc(O)cc1	.	.	/
CN(C)c1cccc(Nc2nc(Nc3ccccc3)c3[nH]cnc3n2)c1	.	.	/
COc1ccc(CCNC(=O)Cc2cn(-c3ccc(NC4CCN(Cc5ccccc5)CC4)nn3)c3ccccc23)cc1	.	.	/
CN1Cc2cccc(Nc3cc(Nc4cccc5c4C(=O)N(C)C5)c(C(F)(F)F)cn3)c2C1=O	.	.	/
